Source: the supplement of paper PMC10121225
Where a name gives a salt, the structure may show the parent alone.

system: hN + hpA co-culture (H1 iNGN2 human neurons + human primary astrocytes); assay: presynaptic density (SYNAPSIN1 puncta per MAP2 neurite area), Z-score vs DMSO controls; higher = more presynaptic puncta (synapse-promoting); details: 3 µM; 72 h
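Note: immunostained co-cultures imaged by high-content microscopy, Z-score per plate against mean and SD of 0.1% DMSO wells, compounds added on differentiation day 18, analysed day 21.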

Row | SMILES | presynaptic density (Z-score)
1 | N#CSc1cc(SC#N)c(N)nc1N | -0.815
2 | Cc1nnc(C(=O)NC(C)(C)c2nc(C(=O)NCc3ccc(F)cc3)c(O)c(=O)n2C)o1 [Raltegravir (MK-0518)] | -0.683
3 | C[C@]12C=CC(=O)N[C@@H]1CC[C@@H]1[C@@H]2CC[C@]2(C)[C@@H](C(=O)Nc3cc(C(F)(F)F)ccc3C(F)(F)F)CC[C@@H]12 [Dutasteride] | -1.23
4 | O=C(NNc1nc2cc(F)ccc2n2cccc12)c1cnccn1 | -1.29
5 | CCOC(=O)[C@H](CCc1ccccc1)N[C@@H](C)C(=O)N1C(=O)N(C)C[C@H]1C(=O)O [Imidapril HCl] | -0.0695
6 | CC(C)(F)C[C@H](N[C@@H](c1ccc(-c2ccc(S(C)(=O)=O)cc2)cc1)C(F)(F)F)C(=O)NC1(C#N)CC1 [Odanacatib (MK-0822)] | -0.252
7 | Nc1nc(CC(=O)Nc2ccc(CCNC[C@H](O)c3ccccc3)cc2)cs1 [Mirabegron] | -0.111
8 | O=C1C(=O)N(Cc2ccc(Cl)c(Cl)c2)c2ccccc21 [1-[(3 4-Dichlorophenyl)methyl]-1H-indole-2 3-dione] | -0.359
9 | NC(=O)c1cccc(-c2cccc(OC(=O)NC3CCCCC3)c2)c1 | -1.17
10 | COC1CC2CCC(C)C(O)(O2)C(=O)C(=O)N2CCCCC2C(=O)OC(C(C)CC2CCC(OC(=O)C(C)(CO)CO)C(OC)C2)CC(=O)C(C)C=C(C)C(O)C(OC)C(=O)C(C)CC(C)C=CC=CC=C1C (centres undefined) [Temsirolimus (CCI-779] | 0.145
11 | O=C(N/N=C/c1ccc(O)c(O)c1)c1cc2ccccc2cc1O | -0.146
12 | CCO[C@@H]1OC(=O)C[C@@H]1NC(=O)[C@@H]1CCCN1C(=O)[C@@H](NC(=O)c1ccc(N)c(Cl)c1)C(C)(C)C | -1.02
13 | NC(=O)N1c2ccccc2CC(=O)c2ccccc21 | 0.372
14 | O=[N+]([O-])c1ccc2c(c1)S(=O)(=O)C=C2 [6-Nitrobenzo[b]thiophene 1,1-dioxide] | 0.915
15 | COc1cc(N2CCC(N(C)C)CC2)ccc1Nc1ncc(Cl)c(Nc2ccccc2P(C)(C)=O)n1 | 0.449
16 | COc1cc2c(N3CCN(C(=O)Nc4ccc(OC(C)C)cc4)CC3)ncnc2cc1OCCCN1CCCCC1 | -0.158
17 | Nc1ncnc2c1c(-c1cccc(OCc3ccccc3)c1)cn2C1CC(CN2CCCC2)C1 (centres undefined) | -1.9
18 | O=C(Nc1cccnc1)N1CCC(Cc2cccc(Oc3ccc(C(F)(F)F)cn3)c2)CC1 | -1.87
19 | Cc1c(Cl)cccc1Nc1ccccc1C(=O)O [Tolfenamic acid] | -0.187
20 | Nc1cccc(-c2cc3c(Oc4cccc(O)c4)ncnc3[nH]2)c1 | 0.148

Row | SMILES | presynaptic density (Z-score)
21 | Cc1cc2c(cc1CC(=O)c1sccc1S(=O)(=O)Nc1onc(C)c1Cl)OCO2 [Sitaxentan sodium] | -0.569
22 | NC(=O)Nc1cc(-c2cccc(F)c2)sc1C(=O)N[C@H]1CCCNC1 | 0.58
23 | CCc1nc(N)nc(N)c1-c1ccc(Cl)cc1 | -0.391
24 | COc1ccc(-n2nc(C(N)=O)c3c2C(=O)N(c2ccc(N4CCCCC4=O)cc2)CC3)cc1 [Apixaban] | 0.0881
25 | CNC(=O)c1cc(Oc2ccc(NC(=O)Nc3cc(C(C)(C)C)nn3-c3ccc4ncccc4c3)c(F)c2)ccn1 [DCC-2036 (Rebastinib)] | 0.594
26 | CC(C)[C@H](O)C(=O)N[C@@H](C)C(=O)N[C@@H]1C(=O)N(C)CCc2ccccc21 | -0.185
27 | CC(C)n1c(/C=C/C(O)CC(O)CC(=O)O)c(-c2ccc(F)cc2)c2ccccc21 (centres undefined) [Fluvastatin Sodium] | 1.53
28 | CC(C)(C)c1nc(-c2cccc(NS(=O)(=O)c3c(F)cccc3F)c2F)c(-c2ccnc(N)n2)s1 | 0.941
29 | CC[C@H](C)C(=O)O[C@H]1C[C@@H](C)C=C2C=C[C@H](C)[C@H](CC[C@@H]3C[C@@H](O)CC(=O)O3)[C@H]21 | 1.56
30 | COC(=O)C1=C(C#N)NC(C)=C(C(=O)OC(C)C)C1c1cccc([N+](=O)[O-])c1 (centres undefined) [Nilvadipine] | -0.965
31 | Oc1cc(O)cc(/C=C/c2ccc(O)c(O)c2)c1 [Piceatannol] | -0.0151
32 | C[C@@H](Oc1cc(-n2cnc3ccc(CN4CCN(C)CC4)cc32)sc1C(N)=O)c1ccccc1C(F)(F)F | -1.83
33 | Nc1nc(OCc2cc(Br)cs2)c2[nH]cnc2n1 [Lomeguatrib] | -0.621
34 | CC(C)c1ccc(NC(=O)Cn2cnc3c2c(=O)n(C)c(=O)n3C)cc1 | -0.215
35 | NCC(=O)Nc1ccc(-n2nc(C(F)(F)F)cc2-c2ccc3c(ccc4ccccc43)c2)cc1 | -0.52
36 | COc1cc(Br)c(Nc2nc(-c3c(C)nc4ncccn34)cs2)c(Br)c1 | -2
37 | CC(C)CC(=O)Nc1n[nH]c2c1CN(C(=O)C1CCN(C)CC1)C2(C)C | -2.75
38 | CCc1cncnc1N1CCN(Cc2nc3ccc(C(F)(F)F)cc3[nH]2)CC1 | -0.739
39 | O=C(O)CCc1ccc(NCc2cccc(Oc3ccccc3)c2)cc1 [4-[[(3-Phenoxyphenyl)methyl]amino]benzenepropanoic acid] | -0.812
